Source: PubChem (National Center for Advancing Translational Sciences (NCATS))
Pf growth 96h: P. falciparum growth inhibition at 96 hours; AID 504834; Potency, µM (top dose mostly 28.7 µM), without a hit: at the highest dose activity change, negative = inhibition, hits mostly inhibitors; P. falciparum luciferase reporter growth, 96 h; 320,000 compounds, 6.9% hits
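P. falciparum expressing integrated firefly luciferase, in erythrocytes at 2% hematocrit, 0.05% parasitemia, incubated with compounds 96 h at 37 C, 5% CO2. Growth inhibition read as loss of luminescence; two-generation exposure targets delayed-death apicoplast inhibitors.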
AmpC inh no detg: inhibitors of E. coli AmpC beta-lactamase without detergent | AID 485341 | Potency, µM (highest dose often 57.1 µM), inactives show at the top dose activity change, negative = inhibition, actives largely listed as inhibitors | 330,000 compounds, 0.52% hits | P00811 | AmpC nitrocefin hydrolysis, absorbance 480 nm, 0.0001% Triton;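 note: plate controls were no compound for no effect and no enzyme for full effect; nearly all actives have a fitted effect of over 20% in size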
Target sequence (P00811 whole entry, looked up): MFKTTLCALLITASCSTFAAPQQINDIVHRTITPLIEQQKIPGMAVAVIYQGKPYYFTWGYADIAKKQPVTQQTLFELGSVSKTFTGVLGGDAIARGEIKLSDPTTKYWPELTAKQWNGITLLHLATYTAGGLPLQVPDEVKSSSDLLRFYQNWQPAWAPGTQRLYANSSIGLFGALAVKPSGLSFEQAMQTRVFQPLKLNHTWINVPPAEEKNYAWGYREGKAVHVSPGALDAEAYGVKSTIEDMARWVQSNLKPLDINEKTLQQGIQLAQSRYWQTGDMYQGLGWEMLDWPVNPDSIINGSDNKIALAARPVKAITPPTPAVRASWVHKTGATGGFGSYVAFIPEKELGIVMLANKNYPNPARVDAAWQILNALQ
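20 mM phosphate pH 7.0 + 0.01% (detergent screen) or 0.0001% Triton X-100; 5.3 nM AmpC reagent; cpd preinc 15 min RT; nitrocefin (800 uM stock) to start; A480 q20 s × 4 min; Activity was normalised to no-enzyme and no-compound control wells.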
AmpC detergent: blocks E. coli AmpC beta-lactamase in detergent assay; Potency, µM (series often up to 114 µM), for inactives: at the top dose activity change, negative = inhibition, hits mostly inhibitors; P00811; 370,000 compounds, 0.041% hits; AmpC hydrolysis of nitrocefin, absorbance 480 nm, 0.01% Triton; AID 485294;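 note: 0% = no-compound wells and -100% = no-enzyme wells; nearly all actives have a fitted effect of over 25% in size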
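AmpC (5.3 nM in the dispensed reagent) in 20 mM phosphate pH 7.0 with 0.01% (detergent screen) or 0.0001% Triton X-100 was preincubated with compounds for 15 min at room temperature. Nitrocefin was then added from an 800 uM solution, and hydrolysis was followed at 480 nm.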
Pf growth 48h: P. falciparum growth inhibition at 48 hours (one generation). P. falciparum luciferase growth in erythrocytes, 48 h. 310,000 compounds, 5.9% hits. Potency, µM (series often up to 28.7 µM), without a hit: at the top dose activity change, negative = inhibition, hits mostly inhibitors
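Erythrocytes infected with P. falciparum carrying an integrated firefly luciferase reporter (2% hematocrit, 0.1% parasitemia final) were exposed to compounds in RPMI 1640 with 0.5% Albumax at 37 C, 5% CO2. Growth inhibition was scored as reduced luminescence.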
HCV inhibitor: HCV inhibition | Potency, µM (series often up to 41.8 µM), for the others: top-dose activity change, negative = inhibition, hits mostly inhibitors | Huh7.5.1 HCVcc-Cre infection, luciferase reporter, 44 h | 340,000 compounds, 3.4% hits
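Cells seeded at 1,000/well and cultured 4 h, then compounds added followed by HCVcc-Cre virus (~0.5 moi). After 44 h further culture, luciferase substrate was added, plates held 15 min at room temperature, and luminescence read for 15 sec.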
AMA1-RON2 inh: disrupts binding of P. falciparum AMA1 to RON2. AlphaScreen AMA1-biotinylated RON2 peptide binding. Potency, µM (titrated, usually from 58.2 µM), for inactives: top-dose activity change, negative = inhibition, most hits filed as inhibitors. 360,000 compounds, 0.2% hits. AID 720542;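 note: 0% = vehicle wells and -100% = peptide control; nearly all actives have a fitted effect of over 45% in size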
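AMA1 (3D7) with his tag at 25 nM final met compounds first, then biotinylated RON2 peptide at 25 nM; detection used donor plus acceptor beads, 10 µg/mL apiece, read by AlphaScreen after 30 min at room temperature.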
The depositor's hits bear a star; ? = inconclusive; . = no result shown; [ ] = dose if it differs, or a comment. Hits are enriched below; roughly 11% of the tested compounds scored in any of these assays. Calls come from the whole dose curve; as a rule, active = well fitted curve in the direction sought with a large enough effect; inconclusive = small, poorly fitted or top-dose-only effect, or another doubt; inactive = no such curve, though single readings can be large; an effect the other way counts as inactive or inconclusive. Unless noted, % is set by controls: 0 for no effect and ±100 for the full control effect; potency is the fitted concentration of half-maximal effect.

SMILES	Pf growth 96h	AmpC inh no detg	AmpC detergent	Pf growth 48h	HCV inhibitor	AMA1-RON2 inh
O=C(CN1C(=O)c2cccnc2Sc2ccccc21)Nc1cc(F)ccc1F	.	.	2.7%	.	.	.
CC(C)(C)n1nnnc1C(c1cccc(C#N)c1)N1CCC(Cc2ccccc2)CC1 (stereo not drawn)	.	-18.6%	-11.9%	2.62µM*	?	-11.4%
CCN(CC)S(=O)(=O)c1ccc2nc(NC(=O)c3cccnc3)sc2c1	.	.	-3.3%	.	.	.
CCOCCCn1c(=NC(C)=O)c(C#N)cc2c(=O)n3cccc(C)c3nc21	?	-14.6%	-7.4%	67.1%	?	-13.8%
Cc1ccc(-c2nn(-c3ccccc3)c3[nH]c(=O)c(CNCCN(C)C)cc23)cc1	-9.6%	71.4%	-0.7%	4.65µM*	13.2%	.
C=Cc1ccc(CSc2nc(-c3ccc(C)cc3)nc3c2Cc2c(CO)cnc(C)c2O3)cc1	.	.	-3.8%	.	.	.
COc1cc2c3c(c1)C1(C(=O)N3C(C)(C)C=C2C)C(C#N)=C(N)Oc2cc(C)oc(=O)c21 (stereo not drawn)	-28.5%	76.9%	-12.1%	5.86µM*	-15.9%	-1.2%
COCCn1c(C)cc(C(=O)COc2nc3ccccc3nc2C)c1C	?	-8.3%	-5.2%	-14.9%	?	-8.2%
O=[N+]([O-])c1ccc(/C=N/NC2=NS(=O)(=O)c3ccccc32)cc1	-7.2%	-14.4%	5.8%	31.8%	3.2%	25.5%
CC(=O)c1ccc(N2CCN(S(=O)(=O)c3c(C)nc4sc(C)cn4c3=O)CC2)cc1	.	.	-7.9%	.	.	.
CCOC(=O)c1c(C)[nH]c(C)c1C(=O)COC(=O)c1cccc(S(=O)(=O)NC)c1	24.5%	1.0%	4.2%	3.6%	-25.1%	14.5%
COc1ccc2c(c1)C(C)=CC(C)(C)N2C(=O)C(C)N1C(=O)c2ccccc2C1=O (stereo not drawn)	.	29.8%	-4.2%	-9.7%	12.7%	1.7%
CC(C)=CCC/C(C)=C/CCC(C)NCCN1CCNCC1 (stereo not drawn)	?	58.7%	?	13.1µM*	.	.
COc1cccc2c1ncc1c(-c3ccc(C)cc3)nn(-c3ccc(F)cc3)c12	.	.	-0.6%	.	.	.
Cc1ccccc1C(=O)NC(NC(=O)c1ccccc1C)c1cccc([N+](=O)[O-])c1	1.65µM*	-11.1%	-16.9%	27.1%	4.0%	-4.5%
CC1(C)Cc2c(sc(NC(=O)COc3ccc(Cl)cc3Cl)c2C(N)=O)C(C)(C)N1	?	4.7%	1.1%	10.4µM*	1.1%	-4.9%
CCN(CC)C(=O)c1nn(Cc2ccccc2)c(=O)c2ccccc12	?	3.6%	?	-7.8%	4.5%	-0.2%
O=Nc1c(-c2c(O)[nH]c3cc(Br)ccc23)[nH]c2ccccc12	4.65µM*	5.62µM*	?	4.15µM*	5.62µM*	10µM*
CCOC(=O)c1ccccc1NC(=O)CCOc1ccccc1	.	.	15.6%	.	.	.
COC(=O)CCC(=O)OC1(C)C(=O)C=C2C=C(C3CC3)N(Cc3ccc4c(c3)OCO4)C=C2C1=O (stereo not drawn)	13.1µM*	77.9%	-6.1%	?	-19.0%	-24.9%
COc1cccc(C(=O)C[n+]2cccc3cc(OC)ccc32)c1	?	-8.6%	-3.8%	10.4µM*	11.9%	6.0%
COc1ccc2c(c1)-c1c(ssc1=S)C(C)(C)N2	-7.4%	-31.0%	?	?	?	29.9µM*
Cc1cccc(/C=C(\c2nc3ccccc3[nH]2)S(=O)(=O)c2ccccc2)c1	?	-26.5%	-3.5%	3.7µM*	11.2µM*	-3.4%
O=C1C(SCCO)=C(SCCO)C(=O)c2ccccc21	?	-26.1%	?	?	10µM*	-18.4%
CCN(CC)S(=O)(=O)c1ccc2c(c1)nc(CN(C)C(=O)Nc1ccc(F)cc1)n2C	.	.	6.6%	.	.	.
SMILES	Pf growth 96h	AmpC inh no detg	AmpC detergent	Pf growth 48h	HCV inhibitor	AMA1-RON2 inh
CCc1ccc(CNC(=O)Cc2c(C(=O)O)c(C)cn2C)cc1	.	.	5.3%	.	.	.
Cc1ccc(S(=O)(=O)Nc2ccccc2CNc2ccc(Br)cn2)cc1	10.4%	-21.7%	?	11.7µM*	?	-7.6%
COc1ccccc1CNC(=O)CCCn1nc(C)c2sc3ccccc3c2c1=O	.	.	-2.8%	.	.	.
O=C(CSc1nccn1C1CCCC1)Nc1cccc(F)c1	.	.	-6.4%	.	.	.
O=C(CSc1nc2ccsc2c(=O)n1-c1ccc(Br)cc1)NCc1ccc(Cl)cc1	.	.	13.5%	.	.	.
O=C(COC(=O)c1cc([N+](=O)[O-])ccc1N1CCOCC1)c1ccc(F)cc1	?	-4.2%	?	?	?	47.8%
CCOC(=O)c1oc2c(c1C)-c1nn(Cc3ccc(Cl)cc3)cc1CC2	.	.	-2.7%	.	.	.
Cc1ccc(-c2cc(-c3ccccc3O)nc(N/N=C/c3cccnc3)n2)cc1	0.0294µM*	-19.5%	-1.5%	?	0.562µM*	21.6%
Cc1ccc(N=C2C(=O)Nc3ccccc32)cc1	1.5%	-16.8%	-4.8%	22.8%	-6.8%	-10.9%
CCCCCCCCSc1nnc(CSc2nc3nc(C)cc(C)n3n2)o1	?	12.5%	-2.6%	11.7µM*	?	-5.9%
Cc1ccc(/C=N/NC(=S)N2CCOCC2)cc1	?	-29.9%	?	2.33µM*	-1.9%	-1.6%
CC(=O)Nc1sc2c(c1CN1CCN(c3ccc(F)cc3)CC1)CCCC2	9.28µM*	-0.2%	?	.	?	-16.4%
CCOP(=O)(c1ccc(N(C)C)cc1)C(O)c1ccccc1 (stereo not drawn)	.	-0.2%	3.3%	11.7µM*	-23.7%	11.6%
Cc1ccc(S(=O)(=O)N2CCN(c3ncnc4sccc34)CC2)cc1C	11.7µM*	-13.5%	?	13.1µM*	11.2µM*	-2.1%
C=CCn1c(SCC(=O)NC(=O)c2cccn2C)nc2ccccc2c1=O	10.0%	-43.5%	1.1%	3.7µM*	?	-7.3%
COc1ccc(OC)c(NC(=O)CNC(c2ccccc2)c2ccccc2)c1	9.28µM*	-13.3%	5.8%	11.7µM*	?	9.3%
Cn1cc(Br)c(C(=O)Nc2sc3c(c2C(N)=O)CCCC3)n1	4.15µM*	1.9%	?	39.4%	-8.9%	35.8%
O=C(OCC1CCCO1)c1ccc2c(c1)N(Cc1cccc(Cl)c1)C(=O)c1ccccc1S2(=O)=O (stereo not drawn)	.	.	0.4%	.	.	.
